Source: PubChem BioAssay AID588676 (Johns Hopkins Ion Channel Center, 2011)
Hit rate of the full screen: of about 310,000 compounds, about 3,900 (1.3%) were called active.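 The calls were made as follows: active = calcium-response B-score plate-corrected more than 3 library SD below zero, starting fluorescence within 5 deviations, no agonist response on first addition; inactive = the rest.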 Shown is part of a subset that was picked to be rich in actives.

Target: Mas-related G-protein coupled receptor member X1 (Homo sapiens) (UniProt Q96LB2)
Experiment: antagonists of human MrgX1 receptor, primary screen, HEK293 cells, Fluo-4 calcium flux (AID 588676);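 as to B-score: peak minus trough fluorescence over baseline after final BAM8-22 challenge near maximal dose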
Conditions: Fluo-4, BAM8-22 antagonism, at 10 µM; hits give low values

Mas-related G-protein coupled receptor member X1 (Homo sapiens), sequence (Q96LB2 whole entry, looked up): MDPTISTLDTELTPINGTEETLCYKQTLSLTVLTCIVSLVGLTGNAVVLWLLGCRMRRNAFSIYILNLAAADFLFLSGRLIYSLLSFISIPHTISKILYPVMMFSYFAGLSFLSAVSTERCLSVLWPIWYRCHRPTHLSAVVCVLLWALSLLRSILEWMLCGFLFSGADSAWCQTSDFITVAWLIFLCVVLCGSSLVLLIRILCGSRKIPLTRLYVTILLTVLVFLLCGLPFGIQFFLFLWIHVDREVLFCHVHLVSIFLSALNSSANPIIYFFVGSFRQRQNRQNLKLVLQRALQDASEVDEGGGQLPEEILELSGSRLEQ

| Compound | B-score |
| --- | --- |
| CCCCCn1c(=O)c(C(=O)NCc2ccccc2)c(O)c2ccccc21 | -6.52 (active) |
| CC(C)c1ccc(OCC(=O)N2CCN(C)CC2)c(Br)c1 | inactive |
| COc1ccccc1C1=NCc2nnc(CSC)n2-c2ccc(Cl)cc21 | inactive |
| CCCCCCCCCCCCn1ccc(=N)cc1 | -5.32 (active) |
| O=C(CN1CCCCC1)Nc1ccc(Br)cc1C(=O)c1ccccc1Cl | inactive |
| CCOC(=O)C1=C(C)OC(N)=C(C(=O)OC)C12C(=O)Nc1ccc(Br)cc12 (stereo not given) | inactive |
| COC(=O)C1=C(c2cc3ccccc3o2)C[C@@H]2CC[C@H]1N2C(=O)NC1CCCCC1 | inactive |
| CCOC(=O)C(O)(c1ccc(N=Cc2ccccc2O)c(C)c1)C(F)(F)F (stereo not given) | inactive |
| COc1ccc(-c2nc(CS(=O)CC(=O)N3CCC4(CC3)OCCO4)c(C)o2)cc1 (stereo not given) | inactive |
| CCCCn1c(=O)c(C(=O)Nc2ccccc2Cl)c(O)c2ccccc21 | inactive |
| Cc1cccc(NC(=O)N2CC3CC(C2)c2cccc(=O)n2C3)c1 (stereo not given) | inactive |
| CN1CCN(C(=S)SCC(=O)Nc2ccc(Cl)cc2C(=O)c2ccccc2)CC1 | inactive |
| CNCC(O)c1cc(F)c(OCc2ccccc2)c(OCc2ccccc2)c1F (stereo not given) | inactive |
| COc1ccc(NC(=O)N2CCC3(CC2)OCCO3)c(OC)c1 | inactive |
| COc1ccccc1N1CCN(C(CNC(=O)Oc2ccccc2)c2cccnc2)CC1 (stereo not given) | inactive |
| COc1ccc(S(=O)(=O)NCc2ccc(C(=O)N3CCC4(CC3)OCCO4)cc2)cc1 | -6.08 (active) |
| CCCCCn1c(=O)c(C(=O)NCc2ccccn2)c(O)c2ccccc21 | inactive |
| CCOC(=O)C1SC2(C(F)(F)C(F)F)CC1(O)c1c(c(OC)c3occc3c1OC)O2 (stereo not given) | inactive |
| Cc1ccc(-n2c(O)c(C=NCC3CCCO3)c(=O)[nH]c2=O)c(C)c1 (stereo not given) | inactive |
| O=C(CCN1CCCCC1)NCC(=O)Nc1ccc(Br)cc1C(=O)c1ccccc1 | -5.59 (active) |
